The values below come from PubChem BioAssay (Tox21).

SMILES strings stand for the structures. Results filed as inconclusive are left out. Entries that show only a call come without a potency. Values without a mark were called inactive. Activity calls are given as the source filed them. Calls follow the shape of the dose curve; as a rule, active = well fitted inhibition curve with a large enough effect in the repeat runs; inconclusive = weak or mixed curves; inactive = no such curve, though single readings can be large or run the other way.

The target of the test is Estrogen receptor (Homo sapiens) (UniProt P03372). Put plainly: qHTS assay to identify small molecule antagonists of the estrogen receptor alpha (ER-alpha) signaling pathway using the BG1 cell line in the presence of 0.1 nM 17-beta-estradiol (AID 1259244). Also: nearly all actives have a fitted effect of over 50% in size. Particulars: VM7Luc4E2 (BG1) ERE-luciferase, antagonist mode, 0.1 nM E2, 22 h; series mostly up to 92.4 µM. The text has this: National Center for Advancing Translational Sciences [NCATS]
Chain of Estrogen receptor (Homo sapiens) (P03372 whole entry, looked up): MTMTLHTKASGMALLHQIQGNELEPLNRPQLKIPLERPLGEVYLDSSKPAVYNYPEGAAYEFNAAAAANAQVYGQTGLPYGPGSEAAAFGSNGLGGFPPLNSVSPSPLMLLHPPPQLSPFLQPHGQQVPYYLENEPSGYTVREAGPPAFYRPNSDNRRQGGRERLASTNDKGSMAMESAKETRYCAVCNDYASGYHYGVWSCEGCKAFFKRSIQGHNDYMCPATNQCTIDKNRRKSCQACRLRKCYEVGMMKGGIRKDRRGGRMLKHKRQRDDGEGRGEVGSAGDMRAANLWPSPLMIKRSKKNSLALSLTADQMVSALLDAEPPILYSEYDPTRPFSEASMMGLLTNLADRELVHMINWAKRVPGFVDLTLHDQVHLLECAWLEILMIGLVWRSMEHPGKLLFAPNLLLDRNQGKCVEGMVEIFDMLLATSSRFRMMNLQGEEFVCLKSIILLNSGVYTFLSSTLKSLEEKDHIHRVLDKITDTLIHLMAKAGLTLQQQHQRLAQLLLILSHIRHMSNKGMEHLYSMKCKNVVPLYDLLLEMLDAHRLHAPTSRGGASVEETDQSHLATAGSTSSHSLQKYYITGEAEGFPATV
NIH Chemical Genomics Center [NCGC]
U.S. Environmental Protection Agency [EPA]
National Institutes of Environmental Health Sciences [NIEHS]
National Toxicology Program [NTP]
U.S. Food and Drug Administration [FDA]
Estrogen receptor (ER), a member of the nuclear hormone receptor plays an important role in development, metabolic homeostasis and reproduction. Two subtypes of ER, ER-alpha and ER-beta, have similar expression patterns with some uniqueness in both types. Endocrine disrupting chemicals (EDCs) and their interactions with steroid hormone receptors like ER causes disruption of normal endocrine function. Therefore, it is important to understand the effect of environmental chemicals in ER signaling pathway. For identifying ER antagonists, VM7Luc4E2 cell line was used to screen against Tox21 compound libraries.
VM7Luc4E2 cell line (provided by Denison MS, University of California) endogenously express full-length ER-alpha and is stably transfected with a plasmid containing four estrogen responsive elements (ERE) upstream of a luciferase reporter gene. The current screening for identification of ER-alpha inhibitors against Tox21 compound libraries used lower concentration (0.1 nM) of 17beta-Estradiol as a stimulator.
Tox21 Assay Protocol Summary:
VM7Luc4E2 cells were cultured in phenol red free assay medium containing 10% charcoal stripped FBS for 5 days prior to the assay. The cells were dispensed at 4,000 cells/well in 4 uL of assay medium into white wall/solid-bottom 1536-well plates (Corning Life Sciences, Corning, NY) using a Multidrop Combi (ThermoFisher Scientific, Waltham, MA) dispenser. After the assay plates were incubated at 37C and 5% CO2 for 24 hr, 23 nL of compounds dissolved in DMSO, positive controls or DMSO only was transferred to the assay plates by a Pintool station (Kalypsys, San Diego, CA). The transfer of compounds was followed by the addition of 1 uL of 0.1 nM (final concentration) agonist (17beta-Estradiol)/assay medium using a Flying Reagent Dispenser (FRD, Aurora Discovery, San Diego, CA). The plates were incubated at 37C and 5% CO2 for 22 hr. For luciferase reporter gene assay, 4 uL of ONE-Glo reagent (Promega Corporation, Madison, WI) was added to each well using the FRD and after 30 min incubation at room temperature luminescence intensity was measured using ViewLux plate reader (PerkinElmer, Shelton, CT).
In general terms: Quantitative high-throughput screening tests each substance at several concentrations.
On to `COC(=O)N[C@H](C(=O)N[C@@H](Cc1ccccc1)[C@@H](O)CN(Cc1ccc(-c2ccccn2)cc1)NC(=O)[C@@H](NC(=O)OC)C(C)(C)C)C(C)(C)C`, for which the Potency entry is “inactive”.

Regarding `O=C1CCCCCCCCCCC(=O)OCCO1`, the Potency result was “inactive”.

As to `CCN[C@H]1CN(CCCOC)S(=O)(=O)c2sc(S(N)(=O)=O)cc21`, the Potency entry is “inactive”.

With `O=Cc1ccc(F)c(Br)c1`, the Potency result was “inactive”.

For the molecule `NC(=O)NS(=O)(=O)c1ccc(Cl)cc1`, the Potency entry is “inactive”.

As for `Cc1ccsc1C(=CCCN1CCC[C@@H](C(=O)O)C1)c1sccc1C`, the Potency entry was “inactive”.

Consider `CCN(CC)CCOc1ccc(Cc2ccccc2)cc1`, for which the Potency entry is “inactive”.

Take `COc1cc(N)c(Cl)cc1C(=O)NC1CCN(Cc2ccccc2)CC1`: the Potency entry is “inactive”.

For `CCOC(=O)c1cc(=O)c2c(OCC(COc3cccc4oc(C(=O)OCC)cc(=O)c34)OC(=O)[C@@H](N)CCCCN)cccc2o1`, the Potency result was “inactive”.

Regarding `Cc1cc2c(s1)Nc1ccccc1N=C2N1CCN(C)CC1`, the Potency result is “inactive”.

For `CC(=O)OC1C2(C)CCC(C2)C1(C)C` (stereo not given), the Potency entry is “inactive”.

With `O=C(Cl)c1cccc([N+](=O)[O-])c1`, the Potency result was “inactive”.

On to `O=C(C(Cl)Cl)N1CCOC12CCCCC2`, for which the Potency entry is “inactive”.

Turning to `CC(C)OC(C)C`, the Potency result is “inactive”.

As for `CCCCC(=O)O[C@]1(C(=O)CO)[C@H](C)C[C@H]2[C@@H]3CCC4=CC(=O)C=C[C@]4(C)[C@@]3(F)[C@@H](O)C[C@@]21C`, the Potency entry was “inactive”.

For the molecule `CCc1cc(Cl)c(OC)c(C(=O)NC[C@@H]2CCCN2CC)c1O`, the Potency result is “inactive”.

Regarding `CN(C)C(=O)NC1(c2ccccc2)CCN(CCC[C@]2(c3ccc(Cl)c(Cl)c3)CCCN(C(=O)c3ccccc3)C2)CC1`, the activity change, negative = inhibition was 3.38% [at 19 µM].

`Nc1cccc(S(=O)(=O)O)c1`: the Potency result is “inactive”.

Regarding `CCCCCCCCCCCCOCCOS(=O)(=O)O`, the Potency entry was “inactive”.

Consider `C[C@]12CCC(=O)C=C1CC[C@@H]1[C@@H]2CC[C@@]2(C)[C@H]1CC[C@]2(O)C(=O)CO`, for which the Potency result is “inactive”.

`Cc1cc(S(=O)(=O)O)c(N)cc1Cl`: the Potency result is “inactive”.

`CCOC(=O)[C@H](CCc1ccccc1)N[C@@H](C)C(=O)N1Cc2cc(OC)c(OC)cc2C[C@H]1C(=O)O`: the Potency entry is “inactive”.

In the case of `CCC(=O)Nc1ccc(O)cc1`, the Potency entry is “inactive”.

For the molecule `CCC(=O)O[C@]1(C(=O)SCF)[C@H](C)C[C@H]2[C@@H]3C[C@H](F)C4=CC(=O)C=C[C@]4(C)[C@@]3(F)[C@@H](O)C[C@@]21C`, the Potency entry was “inactive”.

In the case of `CCCOc1ccc2c(c1)CC[C@@H]1[C@@H]2CC[C@]2(C)C(OC)CC[C@@H]12` (stereo not given in full), the Potency entry is “inactive”.

For the molecule `CO[Si](C)(C)OC`, the Potency result was “inactive”.

As for `CC(C)C(=O)OC/C=C/c1ccccc1`, the Potency result was “inactive”.

For the molecule `CC(CNC1CCCCC1)OC(=O)c1ccccc1` (stereo not given), the Potency result was “inactive”.

As to `Cc1cc(NS(=O)(=O)c2ccc(N)cc2)nc(C)n1`, the Potency entry is “inactive”.

In the case of `FC(F)(F)C(Cl)(Cl)Cl`, the Potency entry was “inactive”.

In the case of `FC(F)(F)c1ccccc1`, the Potency result is “inactive”.

With `COC(=O)/C=C(/C)N`, the Potency result was “inactive”.

For `O=C(CCCl)NCc1ccccc1`, the Potency entry was “inactive”.

As to `CC(=O)N[C@@H](CC(C)C)C(=O)O`, the Potency entry is “inactive”.

Consider `CN(CCCN1c2ccccc2CCc2ccccc21)CC(=O)c1ccc(Cl)cc1`, for which the Potency result was “inactive”.

For the molecule `CCCCC1CCC(=O)O1` (stereo not given), the Potency result was “inactive”.

Take `CCCCCCC`: the Potency result is “inactive”.

Regarding `Cc1c(-c2ccccc2)oc2c(C(=O)OCCN3CCCCC3)cccc2c1=O`, the Potency result was “inactive”.

As to `CC(C)C1=CC2=CC[C@@H]3[C@](C)(CCC[C@@]3(C)C(=O)O)[C@H]2CC1`, the Potency entry was “inactive”.

Consider `CCCNC(C)C(=O)Nc1c(C)csc1C(=O)OC` (stereo not given), for which the Potency result is “inactive”.
